Here are results for seven molecules from PubChem BioAssay (NCI).

The panel holds about 83,000 compounds, 20% with a hit somewhere; the sample as a whole holds those more often.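 Each cell line was grown in a 96-well plate and treated with one concentration of compound for 48 hours. Values below 10 were considered active.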 Unmarked numbers belong to inactive results. Calls of active or inactive are those of the source.

Among the test systems are DU-145 prostate; K-562 leukemia; MALME-3M melanoma; MDA-MB-231 breast; RXF 393 renal; SF-268 CNS; SF-295 CNS; SF-539 CNS; UACC-257 melanoma; M14 melanoma; HCT-15 colon; HT29 colon; SNB-75 CNS; SNB-19 CNS; U251 CNS; PC-3 prostate; SK-MEL-5 melanoma; UACC-62 melanoma; LOX IMVI melanoma; SK-MEL-28 melanoma.
Experiment in all cases: NCI-60 one-dose screen, 48 h (100 = growth as untreated, 0 = no growth, -100 = all killed)
What all share (settings): 10 µM unless noted

In the case of `Cc1ccc2c(n1)C(=O)C(Cl)=C(Nc1ccc(N3CCN(C)CC3)cc1)C2=O`, the growth with DU-145 prostate is -18.7% (active); in the assay with K-562 leukemia, -12.3% (active); in the assay with MALME-3M melanoma, -75.5% (active); with MDA-MB-231 breast it was -62.8% (active); with RXF 393 renal, 62.8%; with SF-268 CNS, 77.7%. Also, the growth was 99.4% with SF-295 CNS; -24.5% (active) with SF-539 CNS; 57.2% in the assay with UACC-257 melanoma; 73.8% in the assay with M14 melanoma; 70.4% in the assay with HCT-15 colon; 66.4% in the assay on HT29 colon. Besides, the growth in the assay on SNB-75 CNS was -53.8% (active); with SNB-19 CNS, 94.6%; in the assay with U251 CNS, 8.47% (active); in the assay on PC-3 prostate, 68.7%; with SK-MEL-5 melanoma, 10.4%; in the assay with UACC-62 melanoma, -49.4% (active). Also, the values for the growth in the assay with LOX IMVI melanoma and in the assay with SK-MEL-28 melanoma were -95.4% (active) and 30.3%, respectively.

Turning to `Cn1cc(-c2noc(C(=O)c3cn(C)c4ncc(Br)cc34)n2)c2ccccc21`, the growth with DU-145 prostate was 100%; in the assay with K-562 leukemia, 102%; with MALME-3M melanoma it was 80.5%; in the assay on MDA-MB-231 breast, 79.1%; in the assay on RXF 393 renal, 104%; in the assay with SF-268 CNS it was 94.6%. Also, the growth in the assay on SF-295 CNS is 101%; in the assay on SF-539 CNS it was 87.1%; with UACC-257 melanoma it was 96.7%; in the assay with M14 melanoma it was 99.4%; with HCT-15 colon, 97.7%; in the assay with HT29 colon, 105%. Further, the growth in the assay on SNB-75 CNS is 77.9%; in the assay with SNB-19 CNS it was 96.6%; with U251 CNS, 93.8%; in the assay on PC-3 prostate it was 92.3%; in the assay on SK-MEL-5 melanoma, 95.6%; with UACC-62 melanoma it was 89.3%. Moreover, the growth in the assay with LOX IMVI melanoma is 96.8%; in the assay on SK-MEL-28 melanoma, 101%.

As to `CCOC(=O)c1nn(C2CCCCO2)c2ccc(NC(=O)CN3CCCC3)cc12` (stereo not given), the growth in the assay with DU-145 prostate was 104%; in the assay with K-562 leukemia it was 100%; with MALME-3M melanoma, 102%; with MDA-MB-231 breast it was 104%; in the assay with RXF 393 renal, 133%; in the assay on SF-268 CNS, 93%. The growth in the assay on SF-295 CNS was 98.5%; in the assay on SF-539 CNS, 95.7%; in the assay on UACC-257 melanoma, 91.3%; in the assay with M14 melanoma, 98.2%; in the assay with HCT-15 colon, 106%; with HT29 colon it was 111%. For the same molecule, the growth in the assay on SNB-75 CNS was 79%; with SNB-19 CNS it was 95.8%; in the assay with U251 CNS, 94.8%; with PC-3 prostate it was 107%; with SK-MEL-5 melanoma it was 103%; with UACC-62 melanoma it was 98.5%. Also, the growth in the assay with LOX IMVI melanoma was 97.3%; with SK-MEL-28 melanoma it was 105%.

Turning to `COCCCNc1nc(NC(=O)c2cc(Br)cc(C(F)(F)F)c2)cc(-c2cccnc2)n1`, the growth in the assay with DU-145 prostate is 100%; in the assay on K-562 leukemia it was 73.3%; in the assay on MALME-3M melanoma, 99.7%; with MDA-MB-231 breast, 75.8%; in the assay on RXF 393 renal, 103%; in the assay with SF-268 CNS, 90.5%. Besides, the growth with SF-295 CNS was 89.2%; in the assay on SF-539 CNS, 94%; in the assay with UACC-257 melanoma, 91%; in the assay on M14 melanoma, 96.5%; in the assay with HCT-15 colon it was 85.9%; in the assay with HT29 colon it was 83.7%. The growth in the assay on SNB-75 CNS is 115%; in the assay on SNB-19 CNS, 95.9%; with U251 CNS, 85.9%; in the assay with PC-3 prostate, 70.6%; with SK-MEL-5 melanoma it was 70.6%; with UACC-62 melanoma, 90.5%. Moreover, the growth in the assay on LOX IMVI melanoma is 104%; in the assay on SK-MEL-28 melanoma, 98.6%.

Consider `C=C(C)[C@@H]1CC[C@]2(C(N)=O)CC[C@]3(C)[C@H](CC[C@@H]4[C@@]5(C)CC[C@H](O)C(C)(C)[C@@H]5CC[C@]43C)[C@@H]12`, for which the growth was -33% [100 µM] (active) in the assay with DU-145 prostate; 4.57% [100 µM] (active) in the assay on K-562 leukemia; -57.1% [100 µM] (active) with MALME-3M melanoma; -28.4% [100 µM] (active) with MDA-MB-231 breast; -49.3% [100 µM] (active) with RXF 393 renal; 4.41% [100 µM] (active) in the assay on SF-268 CNS. The growth was -57.7% [100 µM] (active) in the assay on SF-295 CNS; -70.5% [100 µM] (active) in the assay with SF-539 CNS; -6.08% [100 µM] (active) in the assay with UACC-257 melanoma; 8.8% [100 µM] (active) in the assay on M14 melanoma; 6.36% [100 µM] (active) in the assay with HCT-15 colon; -49.5% [100 µM] (active) with HT29 colon. The growth with SNB-75 CNS was -39.1% [100 µM] (active); in the assay with SNB-19 CNS it was 1.3% [100 µM] (active); in the assay with U251 CNS, -69.3% [100 µM] (active); in the assay with PC-3 prostate, -24.5% [100 µM] (active); with SK-MEL-5 melanoma, -39.6% [100 µM] (active); with UACC-62 melanoma, -23.2% [100 µM] (active). Besides, the results for the growth with LOX IMVI melanoma and in the assay on SK-MEL-28 melanoma were -72.8% [100 µM] (active) and 0.379% [100 µM] (active), respectively.

Regarding `O=C1COCCN1c1ccc(NCc2cn(Cc3cccc4ccccc34)c3ccccc23)cc1`, the growth with DU-145 prostate was 98.7%; with K-562 leukemia, 84.6%; with MALME-3M melanoma, 90.1%; with MDA-MB-231 breast, 101%; with RXF 393 renal, 43.1%; in the assay with SF-268 CNS, 85.3%. Further, the growth with SF-295 CNS is 89.6%; in the assay with SF-539 CNS, 95.6%; in the assay on UACC-257 melanoma it was 78.4%; with M14 melanoma, 89%; with HCT-15 colon, 74%; in the assay with HT29 colon, 97.7%. The growth in the assay on SNB-75 CNS is 79.6%; in the assay on SNB-19 CNS it was 97.9%; in the assay on U251 CNS, 74.5%; in the assay with PC-3 prostate, 79.4%; with SK-MEL-5 melanoma, 82.1%; in the assay with UACC-62 melanoma it was 41.7%. The growth with LOX IMVI melanoma is 91%; in the assay with SK-MEL-28 melanoma it was 92.6%.

As to `CCCCCn1sc(=O)n(Cc2ccc(CNC(=O)OCc3ccc4cccc(O)c4n3)cc2)c1=O`, the growth with DU-145 prostate was -15% (active); in the assay with K-562 leukemia it was 3.39% (active); in the assay with MALME-3M melanoma, -77.7% (active); in the assay on MDA-MB-231 breast, -62.5% (active); in the assay with RXF 393 renal, -76.8% (active); in the assay with SF-268 CNS, 27.6%. Also, the growth in the assay with SF-295 CNS is 31.1%; in the assay with SF-539 CNS, -69.6% (active); in the assay with UACC-257 melanoma, 0.0301% (active); with M14 melanoma it was -64.7% (active); in the assay with HCT-15 colon it was -20.5% (active); with HT29 colon, -49.2% (active). The growth in the assay on SNB-75 CNS was -4.62% (active); with SNB-19 CNS, 37%; in the assay on U251 CNS, 20.1%; in the assay on PC-3 prostate, 3.68% (active); in the assay on SK-MEL-5 melanoma it was -44.7% (active); in the assay with UACC-62 melanoma, -64.2% (active). In addition, the growth in the assay on LOX IMVI melanoma was -91.5% (active); with SK-MEL-28 melanoma it was -35% (active).
